Compound activity: PubChem BioAssay, National Center for Advancing Translational Sciences (NCATS)
KB-V1 MDR tox: kills drug-selected multidrug resistant KB-V1 cells | KB-V1 MDR cells viability, CellTiter-Glo, 72 h | Potency, µM (top dose mostly 46.1 µM), hits mostly cytotoxic | 3.4% of 400,000 active; further: potency means the concentration at half of the fitted maximal effect; nearly all actives have a fitted effect of over 60% in size
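KB-V1 cells (P-gp-expressing MDR subline of KB-3-1) in phenol-red-free DMEM with 10% FBS were exposed to library compounds over a concentration series for 72 h at 37 degrees C. Viability read by CellTiter-Glo luminescence; concentration-effect curves fitted after normalization.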
Nrf2 block: inhibitors of Nrf2 signaling; 2.1% of 360,000 active; Potency, µM (highest dose often 46 µM), inactives show top-dose activity change, negative = inhibition, most hits filed as inhibitors; A549 ARE-Fluc reporter, luciferase luminescence, 18-24 h; further: potency means the concentration at half of the fitted maximal effect; nearly all actives have a fitted effect of over 60% in size
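Cells were seeded and rested 2 h, then exposed to compounds for 18-24 h. CellTiter-Fluor was read first as a viability measure. BugLite was added 15 min before the final luminescent read of ARE-luciferase activity in A549 cells.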
PI4K2A inh: PI4K2A (human) kinase inhibition; activity change, negative = inhibition, % at 76.9 µM; purified PI4K2A, ADP-Glo luminescence, 1 h; active compounds read low; AID 1346378; Q9BTU6; 0.13% of 420,000 active; in the data active means activity change below about -50%; inconclusive means mostly about -30% to -49%;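 further: -100% = wells without enzyme as full effect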
Target sequence (Q9BTU6 whole entry, looked up): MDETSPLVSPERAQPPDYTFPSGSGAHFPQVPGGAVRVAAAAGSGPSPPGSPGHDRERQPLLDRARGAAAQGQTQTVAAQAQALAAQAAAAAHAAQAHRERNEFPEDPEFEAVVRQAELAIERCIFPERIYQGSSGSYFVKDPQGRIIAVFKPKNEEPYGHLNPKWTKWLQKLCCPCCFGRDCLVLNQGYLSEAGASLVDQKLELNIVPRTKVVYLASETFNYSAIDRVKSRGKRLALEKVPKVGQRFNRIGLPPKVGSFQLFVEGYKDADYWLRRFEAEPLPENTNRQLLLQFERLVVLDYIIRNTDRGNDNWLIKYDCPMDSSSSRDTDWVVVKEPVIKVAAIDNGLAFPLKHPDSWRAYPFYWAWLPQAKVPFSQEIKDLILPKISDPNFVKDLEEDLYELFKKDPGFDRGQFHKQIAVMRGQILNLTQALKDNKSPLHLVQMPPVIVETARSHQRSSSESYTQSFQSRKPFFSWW
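ADP-Glo luminescence measured ADP generated by PI4K2A enzyme (4 ug/mL before mixing) with 1.2 mM PI substrate (pre-mix) and 300 microM ATP (pre-mix). Tris pH7.5 buffer with MgCl2, Triton X-100; 1 h reaction at ambient temperature.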
Giardia killer: Giardia lamblia killing. Giardia lamblia trophozoite viability. activity change, % at 7.66 µM, hits read low. 0.15% of 340,000 active. AID 540267; in the data active means activity change below about -80%; inconclusive means between about -30% and that limit;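 further: parasites exposed to compound for two days anaerobically before the ATP read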
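Trophozoites 100 cells/well + cpd; 48 hrs, 37 deg C, anaerobic. ATPLite 1-Step added, 15-30 min RT, luminescence read (ATP-based viability).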
A549 tox: kills or reduces viability of A549 cells in Nrf2 counter-screen | 0.16% of 390,000 active | AID 504648 | Potency, µM (titrated, usually from 46 µM), for inactives: top-dose activity change, negative = cytotoxicity, most hits filed as inhibitors | A549 ARE-Fluc cells, CellTiter-Fluor viability, 18-24 h; further: potency means the concentration at half of the fitted maximal effect
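A549 ARE-Fluc cells in 5% FBS OPTI-MEM, 5000 cells/well, rested 2 h then exposed to compounds in concentration-response for 18-24 h at 37 °C. Viability by CellTiter-Fluor fluorescence (Ex 405/Em 525) after 30 min; luciferase luminescence (BugLite, 15 min, RT) read afterwards.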
KB-3-1 tox: KB-3-1 parental cell cytotoxicity; KB-3-1 viability, CellTiter-Glo ATP luminescence, 72 h; Potency, µM (doses to about 46.1 µM), hits mostly cytotoxic; 1.4% of 400,000 active; further: potency means the concentration at half of the fitted maximal effect; nearly all actives have a fitted effect of over 60% in size
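KB-3-1 cells, DMEM (no phenol red) + 10% FBS; compound by pin transfer, 72 h, 37 °C. Readout: CellTiter-Glo luminescence after 10 min. Data normalized, curve-fitted.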
* marks the source's active call; other numbers are inactive results; i = inactive; ? = inconclusive; / = not tested or not shown. Compounds with a hit are over-represented: about 5.7% of the library has one in this group of screens. Unless noted, the call rests on the fitted dose curve; in most records, active means well fitted curve in the direction sought with a large enough effect; inconclusive means small, poorly fitted or top-dose-only effect, or another doubt; inactive means no such curve, though single readings can be large; an effect the other way counts as inactive or inconclusive. Unless noted, on the % scale 0 is the no-effect control and ±100 the full control effect.

SMILES | KB-V1 MDR tox | Nrf2 block | PI4K2A inh | Giardia killer | A549 tox | KB-3-1 tox
Cc1ccc(NS(=O)(=O)c2ccc3c(c2)N(C)C(=O)CO3)cc1C | i | ? | / | / | 0.9% | i
O=C1c2cccc3c(N4CCCCC4)ccc(c23)C(=O)N1c1cccc(O)c1 | ? | ? | 2.7 | -1.5 | -14.6% | ?
Nn1c(SCC(=O)N2CCOCC2)nnc1-c1cc(-c2ccc(F)cc2)n[nH]1 | / | / | -1.9 | / | / | /
O=C(CSc1n[nH]c(-c2ccccn2)n1)Nc1ccc(Cl)cc1 | i | -17.0% | 6.3 | -7.0 | -3.4% | ?
O=C(c1ccc2c(=O)n(CCc3ccccc3)c(=O)[nH]c2c1)N1CCN(C(=O)c2ccco2)CC1 | / | ? | / | -2.3 | 0.6% | /
O=C(O)C#CC(=O)O | i | / | / | / | / | i
O=C(OC12CCCN(C1)/C(=C/c1ccccc1)C2)c1ccccc1 (stereo not drawn) | / | / | -1.5 | / | / | /
NC(=S)N/N=C/c1c(O)ccc2ccccc12 | ? | 0.7% | -1.6 | 9.0 | -1.5% | 1.64µM*
Cc1nc2c(-c3ccccc3)c(C)[nH]n2c(=O)c1Cc1ccccc1 | ? | ? | 0.9 | 21.8 | -17.6% | ?
O=C(NC1CCCCC1)C(c1cccnc1)N(C(=O)CCl)c1ccc(F)cc1 (stereo not drawn) | 16.4µM* | 18.4µM* | 13.1 | 9.9 | -21.5% | i
CCOc1ccc(/C=C2\NCCc3cc(OCC)c(OCC)cc32)cc1OCC | / | / | -8.7 | / | / | /
COc1ccc(-c2nc3ccc(C)cn3c2Cc2ccsc2)cc1OC | 23.1µM* | / | 4.2 | / | / | i
Cc1nnc(N/N=C/c2cc([N+](=O)[O-])c(N3CCC(C)CC3)cc2N2CCC(C)CC2)n1N | 23.1µM* | 18.4µM* | -26.7 | 5.9 | ? | i
COc1ccc(C2CC(=O)N(Cc3ccc(F)cc3)c3ccccc3S2)cc1OC (stereo not drawn) | 16.4µM* | ? | 11.5 | / | -3.4% | ?
CC(=O)Nc1ccc(NC(=O)CSc2ccc(-c3cccnc3)nn2)cc1 | i | -24.8% | -1.5 | -6.6 | 0.8% | i
O=C(Nc1ccccc1C(=O)NCC1CCCO1)c1ccc(Cl)cc1Cl (stereo not drawn) | 6.51µM* | 17.2% | 4.4 | 16.7 | 23.1% | i
CC(=O)O[C@H]1C(=O)[C@@]2(C)C([C@H](OC(=O)c3ccccc3)[C@]3(O)C[C@H](OC(=O)[C@H](O)[C@@H](NC(=O)c4ccccc4)c4ccccc4)C(C)=C1C3(C)C)[C@]1(OC(C)=O)CO[C@@H]1C[C@@H]2O (stereo partly drawn) | / | / | 4.6 | / | / | /
Clc1ccc2c(c1)C(N1CCNCC1)Cc1ccccc1S2 (stereo not drawn) | 20.6µM* | -22.4% | -1.1 | -27.0 | ? | ?
CC1(C)Cc2c(C#N)c(N3CCN(C(=O)c4ccco4)CC3)nc(Cc3ccccc3)c2CO1 | ? | ? | 2.7 | -11.4 | -25.6% | ?
Cn1ccnc1SCc1cc(=O)[nH]c2ccccc12 | i | 0.7% | 0.4 | -4.6 | -1.5% | i
C[C@H](NC(=O)c1[nH]cnc1C(=O)Nc1ccc(Cl)cc1)c1ccccc1 | ? | 18.4µM* | -1.9 | -9.9 | -10.4% | ?
CCOc1ccc(NC(=S)NC(=O)/C=C/c2ccc(OC)c(OC)c2)c([N+](=O)[O-])c1 | ? | 20.6µM* | 3.4 | 28.2 | ? | i
Cc1cc(=O)n2nc(N3CCC(C(=O)Nc4ccc(Br)c(C)c4)CC3)sc2n1 | i | -15.7% | 1.6 | / | 0.2% | i
CCCN(CCC)Cc1cc2ccccc2c2c1COC2 | i | 2.3% | 3.9 | -1.0 | -1.5% | i
COc1ccc(C(CNC(=O)c2cccc(S(=O)(=O)N3CCc4ccccc43)c2)N(C)C)cc1 (stereo not drawn) | i | -11.3% | -2.8 | 3.8 | ? | ?
Oc1c(CN2CCCCC2)cc(COCc2ccccc2)c2cccnc12 | ? | ? | -10.4 | -16.7 | ? | 5.17µM*
O=C1CC(=C(c2ccccc2)c2ccccc2)C(=O)N1CCCCN1CCN(c2ccccc2)CC1 | ? | -1.6% | 1.6 | 5.6 | ? | 20.6µM*
CCOc1ccc(NC(=O)c2cc(S(=O)(=O)N3CCc4ccccc43)ccc2F)cc1 | / | / | -5.3 | / | -0.9% | /
